Most compounds without a hit are left out; they make up all but 19% or so of the library.
IL1B secr inh = blocks inflammasome-driven IL-1 beta release; THP-1 LPS/ATP IL-1B secretion, AlphaLISA, 16 h; active compounds read low; activity change, % at 57.5 µM; 360,000 tested, 4.7% active; AID 743279; in the data active means activity change below about -50%; inconclusive means mostly about -30% to -49%; further: on the % scale 0 is the no-effect control and ±100 the full control effect
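THP-1 cells pretreated 1 hr with compounds (up to 57.5 uM final), then stimulated with LPS (250 ng/mL final) plus ATP (1.25 mM final); secreted IL-1B measured by AlphaLISA after 16 hr, decreased signal indicating inhibition.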
SW480 rerep = DNA re-replication induction in SW480 cells; SW480 DNA re-replication, Hoechst DNA content imaging, 48 h; 340,000 tested, 1.8% active; Potency, µM (top dose mostly 46.1 µM), for inactives: at the highest dose re-replication activation, usual class: activators; further: potency means the concentration at half of the fitted maximal effect; % of control where 0% means no effect; nearly all actives have a fitted effect of over 55% in size
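Image-based read-out: total Hoechst fluorescence of nuclei (405 nm excitation, 500-530 nm emission), with hits raising the fraction of high-intensity nuclei. SW480 colon cells incubated 48 hr with compounds at 37 C.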
DT40 TDP1 CPT = growth inhibition of DT40 Tdp1-/-;hTDP1 cells with camptothecin (screen for TDP1 inhibitors); chicken DT40 Tdp1-/-;hTDP1 cells + 20 nM CPT, ATP luminescence, 48 h; Potency, µM (highest dose often 46.2 µM), for inactives: top-dose activity change, negative = growth inhibition, usual class: inhibitors; 420,000 tested, 12% active; further: potency means the concentration at half of the fitted maximal effect; on the % scale 0 is the no-effect control and ±100 the full control effect; nearly all actives have a fitted effect of over 55% in size
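Cell growth measured by CellTiter-Glo luminescence after a minimum 48 h, 37 C compound exposure with 20 nM CPT in Tdp1-knockout DT40 cells stably expressing hTDP1, seeded 400/well; qHTS titration format.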
TDP1 cell noCPT = qHTS for Inhibitors of human tyrosyl-DNA phosphodiesterase 1 (TDP1): qHTS in cells in absence of CPT; DT40 Tdp1-/- hTDP1 cells, no CPT, ATP luminescence, 48 h; Potency, µM (highest dose often 46.2 µM), for the others: top-dose activity change, negative = growth inhibition, hits mostly inhibitors; 420,000 tested, 15% active; AID 686978, 2013; further: potency means the concentration at half of the fitted maximal effect; on the % scale 0 is the no-effect control and ±100 the full control effect; nearly all actives have a fitted effect of over 55% in size
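Camptothecin absent (DMSO only). Human TDP1-complemented DT40 knockout cells, 400 cells/well, 37 °C for minimum 48 hr; ATP measured via CellTiter-Glo, 30 min dark incubation, luminescence.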
MCF10A rereplic = induces DNA re-replication in MCF 10a normal breast cells; MCF 10A DNA re-replication, Hoechst nuclear intensity, 48 h; Potency, µM (top dose mostly 46.1 µM), inactives show at the highest dose activity, positive = re-replication, actives largely listed as activators; 350,000 tested, 2.9% active; AID 624296; further: potency means the concentration at half of the fitted maximal effect; % of control where 0% means no effect; nearly all actives have a fitted effect of over 50% in size
Chronic BCR inh = blocks chronic active B-cell receptor signaling; ABC-DLBCL IkBa-CBG/CBR reporter, luminescence ratio, 4 h; Potency, µM (titrated, usually from 46.1 µM), for the others: top-dose activity change, negative = inhibition, actives largely listed as inhibitors; 340,000 tested, 0.05% active; active means well fitted inhibition curve with a large enough effect in the signal ratio, with a control signal flat, not every such curve was filed as active; inconclusive means small, poorly fitted or top-dose-only effect, or effect the other way, or a change in a side signal; the % refers to the signal ratio;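 further: potency means the concentration at half of the fitted maximal effect; plate controls were basal doxycycline-induced cells for no effect and cells given 10 µM MG132 for full effect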
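TMD8 human ABC-DLBCL cells with doxycycline-inducible IκBα–green luciferase fusion and unfused red luciferase, in 0.5% FBS medium; compounds up to 46 uM, 4 h at 37C. Green/red luminescence ratio, filter-overlap corrected, fitted to concentration-response curves.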
An asterisk follows results filed as active; ? = inconclusive; · = no result shown; [ ] = another dose, or the depositor's remark. Unless noted, the call rests on the fitted dose curve; in most records, active means well fitted curve in the direction sought with a large enough effect; inconclusive means small, poorly fitted or top-dose-only effect, or another doubt; inactive means no such curve, though single readings can be large; an effect the other way counts as inactive or inconclusive.

SMILES	IL1B secr inh	SW480 rerep	DT40 TDP1 CPT	TDP1 cell noCPT	MCF10A rereplic	Chronic BCR inh
C[C@@H]1CN([C@@H](C)CO)C(=O)CCCn2nncc2CO[C@H]1CN(C)C(=O)Oc1ccccc1	2.0	·	3.9%	-15.6%	·	·
CNc1ccc2nc3ccccc3[n+](C)c2c1	0.0	?	1.16µM*	0.731µM*	1.2%	?
CN(C)S(=O)(=O)c1cc(NC(=O)COC(=O)Cc2ccccc2)ccc1Cl	16.9	3.8%	?	18.4µM*	0.2%	0.6%
COc1ccccc1-n1c(O)c(/C=C2\C=Nc3ccccc32)c(=O)[nH]c1=O	0.0	-0.4%	?	?	0.0%	-9.8%
CCC(=O)Nc1ccc(N2CCN(CC)CC2)c(Cl)c1	5.8	-28.4%	6.0%	3.1%	-3.5%	1.2%
Cc1ccc2c(c1)[C@@H]1CN(C)CC[C@H]1N2	·	-4.7%	·	·	1.5%	·
CCOC(=O)C(O)(c1ccc(N(CC)C(=O)COc2ccccc2)cc1)C(F)(F)F (configuration not stated)	12.9	1.0%	?	?	0.4%	-3.9%
CC(C)(C)c1ccc(/C=C2\Oc3cc(OC(=O)N4CCOCC4)ccc3C2=O)cc1	-76.9*	?	16.4µM*	25.9µM*	14.6µM*	1.5%
CC(CC(C)(C)N1CC1)=NNC(=O)Nc1cccc2ccccc12	-16.7	?	3.66µM*	2.91µM*	?	·
CC1([N+](=O)[O-])COP(=O)(NC2CC2)OC1 (configuration not stated)	1.3	-4.9%	4.1%	-11.9%	-6.1%	·
CCCCCCOc1ccc(CN2CCN(CCO)CC2)cc1	?	?	16.4µM*	20.6µM*	?	-17.3%
CN(C)c1ccc(P(=O)(Nc2ccc([N+](=O)[O-])cc2)N2CCOCC2)c(NC(=O)c2cccs2)c1 (configuration not stated)	21.2	5.4%	-22.0%	-21.3%	4.8%	?
COc1cc2c(ccc3c4cc(OC)c(OC)cc4c[n+](C)c23)cc1O	-19.7	-5.9%	1.3µM*	1.16µM*	-16.6%	·
O=S1(=O)N(Cc2ccc(F)cc2)CCCN1Cc1ccccc1Cl	-7.4	13.5%	-9.4%	-10.9%	?	1.6%
CN1CCN(c2ccc(NC(=O)Oc3ccccc3)cc2)CC1	6.8	-1.0%	-1.6%	-6.6%	-1.4%	15.9%
Oc1c(Cl)cccc1Cc1cc(Cl)cc(Cl)c1O	?	1.1%	?	20.6µM*	11.6µM*	·
CCn1c(O)c(C=Nc2ccc(S(N)(=O)=O)cc2)c(=O)[nH]c1=S	-5.4	-73.5%	-13.7%	1.7%	-3.6%	1.0%
COc1cc(OC)c(OC)cc1C=O	0.3	0.8%	6.8%	?	1.0%	0.0%
O=C(O)c1[nH]c(=O)[nH]c(=O)c1F	33.1	-5.6%	11.6µM*	11.6µM*	-5.5%	-10.1%
CC1(C)C(C(=O)N2CCN(c3ccc(Cl)cc3)CC2)C1(C)C	-3.0	7.6%	?	18.4µM*	15.4%	?
CCC1C2CC3C4N(C)c5ccccc5[C@]45CC(C2C5O)N3C1O (some centres not stated)	·	·	0.461µM*	0.366µM*	·	·
CN(C)S(=O)(=O)c1cc(NC(=O)C[N+]23CCN(CC2)CC3)ccc1Cl	9.1	-5.9%	-6.1%	1.3%	4.6%	2.2%
Cc1cccc(CN2CCN(C(=O)Cc3ccccc3)CC2)c1	-15.0	-2.1%	1.3%	-23.9%	1.4%	0.5%
O=C(COc1ccc(Cl)cc1)N1CCN(Cc2ccc([N+](=O)[O-])cc2)CC1	-22.6	4.0%	?	23.1µM*	-0.9%	7.7%
CS(=O)(=O)c1ccc(C2=C(CNC(=O)c3ccncc3)[C@H]3CC[C@@H](C2)N3Cc2ccco2)cc1	-0.1	·	3.2%	-2.6%	·	·
SMILES	IL1B secr inh	SW480 rerep	DT40 TDP1 CPT	TDP1 cell noCPT	MCF10A rereplic	Chronic BCR inh
O=P(/C=C1\OCc2ccccc21)(Oc1ccccc1)Oc1ccccc1	0.0	·	?	?	·	·
C/C(=N\Nc1ccccc1)c1c(O)[nH]c(=O)[nH]c1=O	37.8	20.6µM*	3.9%	2.1%	?	?
CNC(C)[C@@H](O)c1ccc(O)cc1 (some centres not stated)	·	-0.1%	·	·	-3.4%	·
CSCc1nnc2n1-c1ccc(Cl)cc1C(c1ccccc1)=NC2	-7.5	0.1%	-23.3%	?	17.8%	-0.5%
CC1CCN(C(=O)CSc2nc(C3CC3)nc3ccccc23)CC1	?	10.5%	?	?	17.5%	?
CC1N=C(c2ccccc2)c2cc(Br)ccc2NC1=O (configuration not stated)	18.1	-10.0%	?	18.4µM*	-0.5%	-12.4%
CC(=NCCCn1ccnc1)c1c(O)n(C2CCCCC2)c(=O)[nH]c1=O	1.9	-8.2%	9.3%	-15.9%	9.1%	?
COC(=O)C1=C(c2ccc(-c3ccccc3)c(F)c2)C[C@@H]2CC[C@H]1N2C(=O)N1CCCCC1	-12.4	-57.5%[9.22 µM]	2.31µM*	1.3µM*	?	2.6%
O=C(Nc1ncccc1O)c1ccc(S(=O)(=O)NCc2ccco2)cc1	67.8	·	20.6µM*	23.1µM*	·	·
CCOC(=O)c1ccc(NC(=O)c2c(O)[nH]c(=O)[nH]c2=O)cc1	9.8	6.7%[9.22 µM]	?	?	-0.3%	-1.4%
CCCCCn1c(=O)c(C(=O)NC(C)c2ccccc2)c(O)c2ccccc21 (configuration not stated)	15.0	-8.0%	?	20.6µM*	-1.8%	?
CC(=O)c1c(O)c(C)c(O)c2c1OC1=Cc3c(c(C)nn3-c3ccccc3)C(=O)C12C (configuration not stated)	36.1	·	23.1µM*	16.4µM*	·	·
CN1CC(C(=O)c2ccc([N+](=O)[O-])cc2)C(c2ccc(Cl)cc2)C1 (configuration not stated)	·	-0.9%	?	?	-8.0%	?
CCSc1nnc(NC(=O)c2cccn(Cc3ccccc3Cl)c2=O)s1	·	·	1.9%	10.7%	·	·
C[C@H]1Cn2cnc(C(=O)Nc3ccc(CNC(=O)OC(C)(C)C)cc3)c2C(=O)N1	?	·	?	13µM*	·	·
Cc1nc2cc(C(F)(F)F)ccc2n1C1CCN(Cc2nnnn2Cc2ccc3c(c2)OCO3)CC1	-71.2*	13.8%	29.1µM*	16.4µM*	?	?
CC1CCCCN1CC(O)c1c[nH]c2ccccc12 (configuration not stated)	-8.5	-0.2%	9.5%	0.4%	-9.3%	-0.6%
Cc1nc2c(C(=O)N3CCC4(CC3)OCCO4)cnn2c(C)c1Cc1cccc(Cl)c1	-1.9	-10.1%	?	?	42.4%	4.7%
Cc1ccccc1-n1c(/C=C/c2ccc(N(C)C)cc2)nc2ccccc2c1=O	·	·	16.4µM*	13µM*	·	·
Cn1c(=O)oc2cc(S(=O)(=O)NCCN3CCN(c4ccccc4)CC3)ccc21	11.4	-3.6%	?	-26.3%	2.0%	-10.1%
COC(=O)C1=C(C)NC(=S)NC1c1ccc(N(CCCl)CCCl)cc1Cl (configuration not stated)	-28.4	14.4%	9.2µM*	20.6µM*	14.5%	·
CN1CCC(O)(c2ccc(F)cc2)C(C(=O)c2ccc(F)cc2)C1 (configuration not stated)	·	?	?	?	26.6µM*	·
COc1ccc(Oc2cc(NC(=O)c3nn(C)cc3[N+](=O)[O-])cc([N+](=O)[O-])c2)cc1	-96.2*	?	11.8%	-10.6%	2.06µM*	?

Source: PubChem BioAssay (National Center for Advancing Translational Sciences (NCATS))
